TROY signal inh: blocks TROY-dependent signaling in reporter cells. inhibition, % at 10 µM. Q293 LMP1-TROYcd NF-kB luciferase reporter, 4 h. 0.98% of 360,000 active;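 active = compounds whose plate-normalised and pattern-corrected inhibition of the luciferase reporter signal at the single screening dose is 50% or more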
KKLEB tox: counter-screen for CF NF-kB inhibitors: cytotoxicity. 0.36% of 360,000 active. KKLEB CF airway cells viability, ATPlite luminescence, overnight; active compounds read low; cells stimulated with P. aeruginosa culture filtrate. AID 602141. activity change (cytotoxicity), % at 5 µM;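 active = corrected activity change at or below -50% at 5 µM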
TWEAK-Fn14 inh: blocks TWEAK-Fn14 interaction in a reporter cell assay; TWEAK-stimulated Fn14 reporter cells, luciferase luminescence, 8 h; inhibition, % at 10 µM; 2% of 360,000 active; in the data active = inhibition above about 50%
Peg3 promoter: reduces Peg3 promoter-driven luciferase expression in HeLa | HeLa PEG-Prom luciferase reporter, luminescence, overnight | inhibition, % at 20 µM | 1.7% of 360,000 active;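 active = inhibition of at least 50% at 20 µM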
CF NFkB inh: blocks PAF-induced NF-kB reporter in cystic fibrosis cells. KKLEB NF-kB-GFP reporter, GFP fluorescence overnight. inhibition, % at 5 µM. 0.86% of 360,000 active;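 active = at least 50% inhibition at 5 µM, scaled per plate between neutral and stimulator controls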;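 also: PAF is a Pseudomonas aeruginosa culture filtrate used as stimulus; plate controls were PAF-stimulated DMSO wells for no effect and unstimulated DMSO wells for full effect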
HIF-2a inh: HIF-2a inhibition; 0.72% of 360,000 active; inhibition, % at 18.8 µM; AID 624352; 786-0 RCC cells HIF-2a reporter, luciferase luminescence, overnight;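 active = inhibition of the luminescence signal of 40% or more relative to plate controls, in a single-dose primary screen at 18.75 µM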
* marks the source's active call; other numbers are inactive results. Only some compounds are listed: those with a hit (about 4% of all), similar ones and a draw of the others.

SMILES	TROY signal inh	KKLEB tox	TWEAK-Fn14 inh	Peg3 promoter	CF NFkB inh	HIF-2a inh
CCOC(=O)Cc1csc(NC(=O)c2c(O)c3ccccc3n(CC(C)C)c2=O)n1	36.1	11.0	53.6*	20.9	-5.6	11.3
CC(=O)Nc1ccc(NC(=O)COC(=O)/C(=C/c2ccccc2)n2nnnc2C)cc1	-5.8	-1.8	38.9	0.5	-70.1	23.4
COc1ccc(N=C(NN)c2ccc3ccccc3n2)cc1	91.5*	-1.3	100.9*	-101.1	-1.1	56.5*
O=C(NCCCc1ccccc1)c1cc([N+](=O)[O-])ccc1Cl	-12.6	1.5	0.6	18.1	-27.7	4.6
COc1ccc2[nH]c(C)c(CCNC(=S)Nc3cc(C)ccc3C)c2c1	4.8	-2.4	14.6	12.7	3.4	1.1
CCOc1ccccc1Nc1cc(C)c2cccc(C)c2n1	-6.2	0.3	11.4	4.3	-4.7	14.8
O=C(NNc1nc2ccccc2s1)c1ccc(F)cc1	76.0*	-7.4	19.3	-34.6	-2.1	-38.0
O=C(/C=C\c1cccs1)c1c(O)ccc2ccc(=O)oc12	5.2	-1.3	50.9*	2.1	-10.8	1.2
O=C1Nc2ccccc2N(O)N1c1ccc(S(=O)(=O)Nc2ccccn2)cc1	-13.8	1.5	-11.5	-2.6	-1.0	13.9
CC(=O)Oc1ccc(/C=C/c2nc3ccccc3c(=O)o2)cc1	50.4*	-0.5	79.2*	16.5	2.0	-42.4
COc1cc2c(cc1OC)C(C1C(=O)CC(C)(C)CC1=O)N(C(=O)CCl)CC2 (configuration not stated)	-10.5	-0.9	-10.0	-5.2	-17.6	2.8
CCn1c2ccccc2c2nc3cc(C(=O)O)ccc3nc21	-44.0	-62.9*	34.0	-55.7	24.3	-69.4
Oc1ccc(C[C@H]2CNCCN2CCc2cccc3ccccc23)cc1	5.1	-0.1	8.3	-3.0	5.6	-0.7
CCOC(=O)c1cnc(SC)nc1Oc1cccc(NS(=O)(=O)c2ccccc2)c1	-10.2	4.2	54.6*	38.8	14.0	12.9
CS(=O)(=O)N(CC(=O)Nc1ccccc1C(=O)NCc1ccco1)c1ccc2c(c1)OCCO2	20.4	1.7	-0.4	23.8	6.8	-10.1
[O-][n+]1ccccc1/C=C/c1ccccc1	6.5	-12.0	10.3	-18.4	-1.2	-12.2
C=CCN1C(=O)S/C(=C/c2ccsc2)C1=O	-79.3	-4.5	-13.6	-173.4	-14.5	-63.3
COC(=O)c1c(C)n(-c2ccccc2)c2ccc(O)cc12	17.6	7.3	16.9	22.4	26.2	9.4
COc1ccc(OC)c(NC(=O)C2CCCN(S(=O)(=O)c3ccc(-n4cnnn4)cc3)C2)c1 (configuration not stated)	4.7	-2.3	25.0	25.9	3.0	5.3
CCCCNc1c(-c2cccc(-c3ccc(OC)cc3)c2)nc2cc(C)ccn12	29.1	-13.0	31.3	88.7*	20.1	-80.5
CCOC1=C2[C@H](c3ccccc3Cl)N(S(=O)(=O)c3ccc(C)cc3)C[C@H]2C(C#N)(C#N)C(C#N)(C#N)C1	7.7	-14.2	12.4	49.9	32.0	61.4*
Cc1csc(NC(=O)C2CCCO2)n1 (configuration not stated)	-28.8	2.6	0.2	-5.2	-10.2	-1.1
O=C(CS(=O)c1ccc(C(F)(F)F)cc1[N+](=O)[O-])Oc1ccccc1 (configuration not stated)	12.1	-37.5	-12.2	79.5*	57.4*	21.1
O=C(/C=C/c1ccc(Cl)cc1)c1ccc([N+](=O)[O-])o1	30.6	-48.4	88.1*	106.6*	95.8*	49.0*
CCCCCCSc1ccc(-c2nc3ccc(C)cn3c2NCc2ccccc2)cc1OC	-26.7	-5.4	-25.8	-123.4	20.2	-182.9
SMILES	TROY signal inh	KKLEB tox	TWEAK-Fn14 inh	Peg3 promoter	CF NFkB inh	HIF-2a inh
CCSc1nc(-c2ccccc2)c(C#N)c(=O)[nH]1	3.8	9.2	6.8	17.7	-3.5	18.9
Nc1ccc(C(=O)Nc2nc3ccccc3s2)cc1	-13.4	2.3	62.2*	-274.5	-43.3	-171.7
CCO[C@H]1OC(C(N)=O)=C[C@@H](C(C)(C)C)[C@@H]1CCCO	-18.6	0.5	53.5*	0.2	9.8	13.6
O=C1C2Sc3[nH]c(=O)sc3C(c3ccccc3)C2C(=O)N1c1ccccc1 (configuration not stated)	-6.0	1.4	89.0*	-1.6	6.3	11.9
CN(CCOc1ccc(Cl)cc1)C(=O)c1cccc(S(=O)(=O)N2CCN(c3ccc(F)cc3)CC2)c1	13.2	2.5	63.7*	17.6	-6.4	12.6
CCN(CC)S(=O)(=O)c1ccc(/C=C/C(=O)Nc2ccc(Br)cc2F)cc1	48.2	4.6	73.6*	13.6	-5.0	6.9
COc1cccc(CC(=O)OCC(=O)NCCc2ccc(F)cc2)c1	-7.5	-1.5	53.8*	9.7	-12.5	6.6
CC(NC(=O)Cn1ncc(Cl)c(Cl)c1=O)C12CC3CC(CC(C3)C1)C2 (configuration not stated)	87.4*	-78.5*	103.3*	97.4*	84.0*	91.0*
COc1ccc(C(=O)/C=C/c2ccccc2)c(OC)c1	-27.2	-20.4	58.5*	68.0*	14.7	-120.7
CC(C)c1ccc(NC(=O)C(c2ccc3c(c2)OCO3)N2CCCCC2)cc1 (configuration not stated)	-21.7	0.6	6.6	5.2	4.9	-47.6
CCOc1ccc2nc(NC(=O)c3ccc(OC)c(S(=O)(=O)N4CCOCC4)c3)sc2c1	53.0*	8.3	43.8	32.7	1.4	-1.1
Cc1nc2c(OCc3ccc(F)cc3)cccn2c1N(C)C(=O)CCC1CCCC1	8.3	-8.9	13.1	22.6	-3.0	-4.9
CCCNCC1C(Oc2ccc(Cl)cc2Cl)C(=O)N1c1cccc(C)c1C (configuration not stated)	-5.7	-13.1	0.5	61.8*	19.8	6.0
CCS(=O)(=O)N1CCN(c2ccc([N+](=O)[O-])c(NCc3ccccc3)c2)CC1	-15.5	-4.6	-7.1	17.6	-7.0	11.7
CCc1nn2cc(C(=O)c3cc(Cl)ccc3O)cnc2c1-c1ccc(F)cc1	65.4*	-42.9	64.3*	28.3	41.6	-0.5
CC(C)Oc1ccc2c(c1)OC(c1ccccc1)(C(F)(F)F)NC2=O (configuration not stated)	-18.6	13.6	13.3	-13.0	0.7	-27.9
O=C(Nc1ccc(Cl)c(Cl)c1)Nc1nnc(CSc2ccccc2)s1	13.4	-56.1*	35.7	42.3	73.4*	5.0
COc1ccc(NC(=O)N2CCCc3ccccc32)cc1	-27.0	-3.4	16.9	-52.4	-3.0	-72.4

High-throughput results from PubChem BioAssay.
